Source: PubChem (National Center for Advancing Translational Sciences (NCATS))
Most compounds without a hit are left out; they make up all but 2.6% or so of the library.
p53 reactivation – qHTS assay for re-activators of p53 using a Luc reporter; H1299 p53-A138V BP100-luciferase reporter, luminescence, 24 h; Potency, µM (doses to about 92.2 µM), for inactives: at the highest dose activity change, positive = activation, usual class: activators; 320,000 compounds, 0.063% hits; also: potency is read from the fitted curve at half-maximal effect; % of control where 0% means no effect; nearly all actives have a fitted effect of over 45% in size
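p53-null H1299 cells stably carrying temperature-sensitive p53-A138V and a BP100-luciferase reporter were pinned with compounds (4-point, 1:5 series) and held 24 hrs at 37 deg C. Luminescence was read 10 min after detection reagent.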
KCNH2 3.1 inh – qHTS for Inhibitors of KCHN2 3.1: Mutant qHTS. U2OS KCNH2 3.1, thallium flux FluxOr; stronger effect = lower value. activity change, % (tested at about 1.8 µM). 340,000 compounds, 0.95% hits;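 active = maximum activity change below -70%; inconclusive = maximum activity change from -70% to -50%; inactive = maximum activity change above -50%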;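 also: thallium influx rate constant from kinetic fluorescence after stimulation buffer; % is scaled to controls: 0 for no effect and ±100 for the full control effect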
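Steps: virus added to U2OS suspension (4 h, RT, dark); medium with 10% FBS added, cells plated, 37 C overnight; FluxOr/Red40 loading buffer 45 min RT; stimulation buffer, 2 min kinetic read; rate constant normalized.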
KCNH2 WT inh – qHTS for Inhibitors of KCHN2 3.1: Wildtype qHTS; U2OS, BacMam KCNH2, thallium flux FluxOr; stronger effect = lower value; activity change, % at 1.84 µM; 340,000 compounds, 0.37% hits; AID 720551, 2013;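 active = maximum activity change below -70%; inconclusive = maximum activity change between -70% and -50%; inactive = maximum activity change above -50%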; also: % is scaled to controls: 0 for no effect and ±100 for the full control effect
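U2OS cells transduced with wild-type KCNH2 virus are loaded with FluxOr dye for 45 min, and thallium flux is measured in kinetic reads before and after stimulation buffer. Rate constants are normalized to DMSO controls.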
ClpP mod – qHTS Assay for Activators of ClpP | ATP-dependent Clp protease proteolytic subunit (Bacillus subtilis (strain 168)), P80244 | AID 651965, 2013 | 340,000 compounds, 1.9% hits | purified B. subtilis ClpP, FRET peptide cleavage, 20 min | Potency, µM (highest dose often 57.5 µM), for the others: at the top dose activity change, negative = active; active = well fitted falling curve with a large enough effect; inconclusive = small, poorly fitted or top-dose-only effect; inactive = no such curve, though single readings can be large or run the other way; also: potency is read from the fitted curve at half-maximal effect; the source files actives as falling curves though it sought activators and does not explain the sign; nearly all actives have a fitted effect of over 65% in size
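Purified B. subtilis ClpP, 10 microg/mL final in Tris/HCl pH8 with KCl, BSA, glycerol and Tween-20, cleaved an Abz/nitrotyrosine-quenched decapeptide. Fluorescence (ex 320, em 430) was read at 0 and 20 min at room temperature. Delta was normalized to 5.8 microM ADEP and DMSO/no-enzyme controls.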
TRPV1 agonist – HTS Assay for Compounds that Act as Agonists of the Vanilloid Receptor 1 | activation, % at 8.33 µM | Transient receptor potential cation channel subfamily V member 1 (Homo sapiens), Q8NER1 | TRPV1-expressing cells, Fluo-8 calcium influx, agonist mode | 320,000 compounds, 0.19% hits | AID 540275, 2011; in the data active = activation above about 80%; inconclusive = between about 30% and that limit; also: 0% is about no effect
Target sequence (Q8NER1 whole entry, looked up): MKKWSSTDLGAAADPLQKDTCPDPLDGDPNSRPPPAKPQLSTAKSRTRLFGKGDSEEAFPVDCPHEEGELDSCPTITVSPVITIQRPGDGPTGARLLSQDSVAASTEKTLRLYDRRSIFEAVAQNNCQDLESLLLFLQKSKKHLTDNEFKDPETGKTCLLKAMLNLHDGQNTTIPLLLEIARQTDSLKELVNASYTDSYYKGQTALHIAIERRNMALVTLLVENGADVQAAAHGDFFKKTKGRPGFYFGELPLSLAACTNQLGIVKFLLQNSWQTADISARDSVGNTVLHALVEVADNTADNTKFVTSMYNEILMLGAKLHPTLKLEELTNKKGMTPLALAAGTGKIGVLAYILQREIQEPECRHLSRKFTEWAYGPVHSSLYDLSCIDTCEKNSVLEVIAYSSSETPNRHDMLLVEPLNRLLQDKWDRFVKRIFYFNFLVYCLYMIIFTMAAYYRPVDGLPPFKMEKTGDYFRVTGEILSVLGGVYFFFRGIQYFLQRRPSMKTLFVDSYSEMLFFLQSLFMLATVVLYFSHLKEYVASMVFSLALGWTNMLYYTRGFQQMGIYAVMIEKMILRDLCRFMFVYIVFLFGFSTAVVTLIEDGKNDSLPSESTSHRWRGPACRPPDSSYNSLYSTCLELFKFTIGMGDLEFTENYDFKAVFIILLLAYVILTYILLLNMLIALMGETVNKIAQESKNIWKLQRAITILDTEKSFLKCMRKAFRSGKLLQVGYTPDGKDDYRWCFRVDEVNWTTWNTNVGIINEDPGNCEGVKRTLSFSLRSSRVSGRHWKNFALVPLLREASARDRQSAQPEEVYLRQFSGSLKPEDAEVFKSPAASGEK
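TRPV1-expressing cells were cultured overnight at 35.5C and loaded with Fluo-8 calcium dye for 40 to 90 min at room temperature. After a 10 s baseline, compound was added and calcium influx was read kinetically for 3 min (ex 480/em 520 nm).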
TRPV1 potentiator – HTS Assay for Compounds that Act as Potentiators of the Vanilloid Receptor 1; TRPV1-expressing cells, Fluo-8 calcium influx, capsaicin EC20 potentiation; potentiation, % at 8.33 µM; 320,000 compounds, 0.02% hits; AID 540277, 2011; in the data active = potentiation above about 80%; inconclusive = between about 30% and that limit; also: 0% is about no effect
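TRPV1-expressing cells were cultured overnight at 35.5C and loaded with Fluo-8 calcium dye for 40 to 90 min at room temperature. After a 10 s baseline, compound was added and calcium influx was read kinetically for 3 min (ex 480/em 520 nm).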
ClpP validation – qHTS Assay for Activators of ClpP: Hit Validation of Inhibitors | shares compounds with ClpP mod | Potency, µM (series often up to 57.5 µM), for inactives: at the highest dose activity change, negative = inhibition, hits mostly inhibitors | purified B. subtilis ClpP, FRET-FV substrate cleavage, 20 min | 470 compounds, 40% hits; also: potency is read from the fitted curve at half-maximal effect; % is scaled to controls: 0 for no effect and ±100 for the full control effect; nearly all actives have a fitted effect of over 70% in size
Active calls of the source: *; i = inactive; ? = inconclusive; . = no result given. Unless noted, calls follow the shape of the dose curve; as a rule, active = well fitted curve in the direction sought with a large enough effect; inconclusive = small, poorly fitted or top-dose-only effect, or another doubt; inactive = no such curve, though single readings can be large; an effect the other way counts as inactive or inconclusive.

SMILES	p53 reactivation	KCNH2 3.1 inh	KCNH2 WT inh	ClpP mod	TRPV1 agonist	TRPV1 potentiator	ClpP validation
CCCCC[C@]12Cc3ccccc3C(O1)C1=C(CC(C)(C)CC1=O)O2	.	.	.	.	i	i	.
CCOc1ccc(NC(=O)CN2CCN(c3ccc(F)cc3)CC2)cc1	-3%	32	1	.	12	24	.
Cc1ccnc(NC(=O)c2ccc(OCc3c(C)noc3C)cc2)c1	11%	-4	-14	106%	?	-16	0%
O=C(CN1CCC(C(O)(c2ccccc2)c2ccccc2)CC1)Nc1cc(Cl)ccc1Cl	7%	-2	11	0%	6	-12	.
CCCCNc1c(-c2ccc(OC)c(SC3CCCCC3)c2)nc2ccc(C)cn12	-3%	-41	4	?	.	.	.
Cc1ccccc1Nc1c(-c2cc(Br)ccc2F)nc2ccccn12	.	.	.	4.5µM*	.	.	-7%
O=C(COc1ccccc1F)Nc1c(C(=O)Nc2cccc(F)c2)oc2ccccc12	.	.	.	79%	.	.	?
COc1ccc2nc3n(c(=O)c2c1)-c1cc2ccccc2cc1C(=O)NC3Cc1ccccc1 (configuration not stated)	.	9	-4	5.6µM*	.	.	?
CC(C)c1nc2oc3c(NCC4CCCO4)ncnc3c2c2c1COC(C)(C)C2 (configuration not stated)	17%	-1	-1	7.1µM*	2	-6	22µM*
Cc1ccc(-c2nnc(-c3ccccc3S(=O)(=O)Cc3ccc(Cl)cc3)o2)cc1	0%	-35	4	65%	11	14	14µM*
CCOC(=O)c1cccc(NC(=O)Nc2c(C)n(C)n(-c3ccccc3)c2=O)c1	.	.	.	-3%	.	.	.
CCC(=O)n1nc(-c2ccccc2)nc1NCc1ccccc1	?	2	2	38%	14	1	6%
COc1cccc2c3c(c(C)nc12)CC(C)O3 (configuration not stated)	14%	-6	9	7.9µM*	12	-2	7.7µM*
C=CCn1c(-c2ccccc2)n[nH]c1=S	12%	7	-17	-4%	5	5	.
Cc1ccc(S(=O)(=O)NCc2ccc(C(=O)NC3CC3)cc2)cc1	4%	15	1	0%	0	10	.
CCc1cc2c(N3CCN(C(=O)c4ccco4)CC3)ncnc2s1	-6%	-2	-18	2.8µM*	13	-11	-1%
COC(=O)c1cc(Cl)c(NC(=O)c2cc3ccccc3o2)cc1OC	-1%	-4	-1	37%	3	-9	-26%
O=C(CCOc1ccccc1)Nc1ccc(Br)cc1	.	-4	-4	7.9µM*	24	4	0%
CC(Nc1nc(N2CCN(S(C)(=O)=O)CC2)nc2ccccc12)c1ccccc1 (configuration not stated)	-5%	-5	11	4µM*	0	12	24µM*
CCOc1ccc(NC(=O)Cn2c(CCC(=O)O)ccc2-c2ccc(Cl)cc2)cc1	.	.	.	-5%	.	.	.
O=C(Nc1ccc2c(c1)C(=O)NC2=O)c1cccc(Cl)c1	8%	4	4	-10%	10	-15	.
O=C(NCCCN1CCOCC1)c1cc2c(=O)[nH]c3ccccc3c2s1	-11%	20	0	-10%	2	-22	.
CCCc1c2ccccc2nc2ccccc12	-5%	-11	0	7.1µM*	3	-2	19µM*
